We go through three molecules from PubChem BioAssay (NCI).

What all share (assay): NCI-60 one-dose screen, 48 h (100 = growth as untreated, 0 = no growth, -100 = all killed)
The test system of one assay is 786-0 renal. The settings on record: 10 µM.
A further assay has as its system K-562 leukemia. The settings on record: 10 µM.
A further assay has as its system MALME-3M melanoma. The settings on record: 10 µM.
In a further assay the test system is RXF 393 renal. The settings on record: 10 µM.
A further assay deals with EKVX NSCLC. The settings on record: 10 µM.
The next assay deals with SN12C renal. The settings on record: 10 µM.
For a further assay, the system named is UO-31 renal. The settings on record: 10 µM.
The next assay concerns TK-10 renal. The settings on record: 10 µM.
The test system of another assay is ACHN renal. The settings on record: 10 µM.
For the next assay, the system named is CAKI-1 renal. The settings on record: 10 µM.
The next assay deals with CCRF-CEM leukemia. The settings on record: 10 µM.
In a further assay the test system is OVCAR-8 ovarian. The settings on record: 10 µM.
A further assay concerns OVCAR-5 ovarian. The settings on record: 10 µM.
Another assay deals with OVCAR-4 ovarian. The settings on record: 10 µM.
The test system of another assay is SK-OV-3 ovarian. The settings on record: 10 µM.
A further assay concerns OVCAR-3 ovarian. The settings on record: 10 µM.
The next assay deals with NCI/ADR-RES ovarian. The settings on record: 10 µM.
For another assay, the system named is BT-549 breast. The settings on record: 10 µM.
Another assay relates to MCF7 breast. The settings on record: 10 µM.
The next assay concerns MDA-MB-468 breast. The settings on record: 10 µM unless noted.

Compounds without any hit were thinned out: in the full panel of roughly 83,000, 20% have a hit.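 Compound tested at a single concentration for 48 hours in 96-well plates; a percent growth value below 10 was scored as active.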 Values without a mark were called inactive. Active and inactive are the calls of the source.

With `COc1cc(OC)c(S(=O)(=O)N(CCCl)CCCl)cc1C(=O)/C=C/c1cc(OC)c(OC)c(OC)c1`, the growth in the assay with 786-0 renal is -59.7% (active); in the assay with K-562 leukemia, 4.13% (active); with MALME-3M melanoma, -15.6% (active); in the assay on RXF 393 renal it was -75.5% (active); in the assay on EKVX NSCLC, 12.3%; in the assay on SN12C renal it was 8.6% (active). Besides, the growth in the assay on UO-31 renal was -93.9% (active); in the assay on TK-10 renal it was 3.84% (active); in the assay with ACHN renal, 2.37% (active); in the assay on CAKI-1 renal it was -5.59% (active); in the assay on CCRF-CEM leukemia it was 1.08% (active); in the assay on OVCAR-8 ovarian it was 9.85% (active). Further, the growth in the assay on OVCAR-5 ovarian is -1.21% (active); with OVCAR-4 ovarian, 23.2%; with SK-OV-3 ovarian, 9.62% (active); with OVCAR-3 ovarian it was -3.7% (active); in the assay with NCI/ADR-RES ovarian, 4.75% (active); in the assay on BT-549 breast, -84.7% (active). Moreover, the growth in the assay on MCF7 breast was -39.2% (active); with MDA-MB-468 breast, -40.5% (active).
Consider `CC[C@]12C=CCN3CC[C@@]4(c5ccc(OC)cc5N(C)[C@H]4[C@@](O)(C(=O)OC)[C@@H]1OC(=O)CCCC[P+](c1ccc(OC)cc1)(c1ccc(OC)cc1)c1ccc(OC)cc1)[C@@H]32`, for which the growth in the assay with 786-0 renal was -92.9% (active); in the assay on K-562 leukemia, 1.01% (active); in the assay on MALME-3M melanoma it was -97.2% (active); in the assay with RXF 393 renal, -90.4% (active); with EKVX NSCLC it was -59.7% (active); in the assay on SN12C renal, -95.3% (active). For the same molecule, the growth in the assay with UO-31 renal was 15.5%; in the assay on TK-10 renal it was -88.2% (active); in the assay on ACHN renal it was -49.2% (active); in the assay on CAKI-1 renal, -78.5% (active); in the assay with CCRF-CEM leukemia, -59.1% (active); in the assay on OVCAR-8 ovarian, -90.2% (active). Besides, the growth with OVCAR-5 ovarian is -98.6% (active); in the assay with OVCAR-4 ovarian it was -37.7% (active); in the assay with SK-OV-3 ovarian, -82.5% (active); in the assay with OVCAR-3 ovarian, -71.8% (active); in the assay on NCI/ADR-RES ovarian, 84.3%; in the assay on BT-549 breast, -96.7% (active). For the same molecule, in the assay with MCF7 breast, the growth was -82.6% (active).
As for `CCOC(=O)C1=C(Nc2ccccc2)C(=O)OC12C(=O)Nc1ccccc12` (centres undefined), the growth in the assay on 786-0 renal is 108%; in the assay on K-562 leukemia, 95.5%; in the assay on MALME-3M melanoma, 102%; in the assay on RXF 393 renal, 119%; in the assay with EKVX NSCLC it was 95.2%; in the assay on SN12C renal, 110%. The growth in the assay with UO-31 renal is 73.2%; in the assay on TK-10 renal, 137%; with ACHN renal, 107%; in the assay with CAKI-1 renal it was 82.6%; in the assay with CCRF-CEM leukemia it was 93.9%; in the assay with OVCAR-8 ovarian it was 105%. Also, the growth in the assay on OVCAR-5 ovarian was 103%; with OVCAR-4 ovarian, 107%; with SK-OV-3 ovarian it was 104%; with OVCAR-3 ovarian, 104%; in the assay with NCI/ADR-RES ovarian, 107%; in the assay with BT-549 breast it was 103%. In addition, the growth in the assay on MCF7 breast was 95.6%; in the assay on MDA-MB-468 breast, 129%.
